Data from PubChem BioAssay (EPA / NIEHS).
Results filed as inconclusive are left out. The source made the active and inactive calls. How the source made its calls, unless noted: active means hit-call score of the fitted dose curve at least 0.9, where 1 is the maximum; inconclusive means response in the unintended direction; inactive means score below 0.9.

Tests used:
[1] = BSK_4H_Eotaxin3: BioMAP Diversity Plus: 4H Assay for Eotaxin 3 Biomarker Activity (AID 2283000; active means hit-call score of the fitted dose curve at least 0.9, where 1 is the maximum; inactive means score below 0.9;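 further: CCL26 protein level quantified by ELISA in parallel with SRB cytotoxicity check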); settings: primary human endothelial cells (HUVEC); actives raise or lower the signal
In short: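 Readout is Eotaxin-3 (CCL26) level by ELISA in primary human umbilical vein endothelial cells harvested 24 h after chemical exposure; activity fitted in both directions against DMSO control.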

[2] = read-out: Intercellular Adhesion Molecule 1 (ICAM1), ICAM1 (gene 3383); assay: BSK_3C_ICAM1: BioMAP Diversity Plus: 3C Assay for Intercellular Adhesion Molecule 1 (ICAM1) Biomarker Activity (AID 2283003; active means hit-call score of the fitted dose curve at least 0.9, where 1 is the maximum; inactive means score below 0.9); settings: primary human endothelial cells (HUVEC); actives raise or lower the signal
In short: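 Using DMSO as baseline, bidirectional curve fitting was applied to ICAM-1 ELISA signals from HUVEC in the 3C system, measured 24 h after compound addition.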

[3] = BSK_3C_Proliferation: Cell Proliferation Assessment in the BioMAP Diversity Plus: 3C Assay (AID 2283006; active means hit-call score of the fitted dose curve at least 0.9, where 1 is the maximum; inactive means score below 0.9); settings: primary human endothelial cells (HUVEC)
In short: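 Measured here: sulforhodamine B (0.1%) staining of TCA-fixed sub-confluent umbilical vein endothelial cultures 48 h post-dosing, absorbance 560 nm. DMSO served as negative control and baseline; both signal gain and loss were modelled.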

[4] = target: Peroxisome proliferator-activated receptor gamma (Homo sapiens) (UniProt P37231); assay: ATG_PPARg_TRANS: Attagene TRANS-FACTORIAL HepG2 Assay for human Peroxisome Proliferator-activated Receptor-gamma (PPARg) (AID 2283007)
In short: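 A TRANS-format multiplexed reporter assay measures activity of an exogenous chimeric NR-Gal4 protein in HepG2 cells. After 24 h of chemical exposure, reporter transcripts are amplified, fluorescently labelled and sized by capillary electrophoresis, with gain of signal scored against DMSO.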

[5] = target: Nuclear receptor subfamily 1 group I member 2 (Homo sapiens) (UniProt O75469); assay: ATG_PXR_TRANS: Attagene TRANS-FACTORIAL HepG2 Assay for human Pregnane X Receptor (PXR) (AID 2283008)
In short: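 Transient HepG2 transfectants carrying multiplexed reporter transcription units; PXR activity read through a Gal4 chimera. 24 h exposure. RT-PCR/CE fluorescence; upward curve fit referenced to DMSO.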

[6] = target: human Retinoic Acid Receptor gamma (RARg), RARG (gene 5916) (UniProt P13631); assay: ATG_RARg_TRANS: Attagene TRANS-FACTORIAL HepG2 Assay for human Retinoic Acid Receptor gamma (RARg) (AID 2283009)
In short: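 Gain-of-signal relative to DMSO is reported from fluorescent capillary electrophoresis of RT-PCR reporter products. These came from HepG2 cells expressing transfected RARg-GAL4 chimeras with UAS reporters, harvested 24 h after dosing.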

[7] = target: human RAR-related Orphan Receptor beta (RORb), RORB (gene 6096) (UniProt Q92753); assay: ATG_RORb_TRANS: Attagene TRANS-FACTORIAL HepG2 Assay for human RAR-related Orphan Receptor beta (RORb) (AID 2283010)
In short: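 Multiplexed transcription-factor reporter assay: HepG2 cells transiently carrying NR-Gal4/GAL4-UAS constructs, 24 h treatment, mRNA quantified by RT-PCR plus capillary electrophoresis fluorescence; activity scored as induction over DMSO.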

[8] = target: human RAR-related Orphan Receptor gamma (RORg), RORC (gene 6097) (UniProt P51449); assay: ATG_RORg_TRANS: Attagene TRANS-FACTORIAL HepG2 Assay for human RAR-related Orphan Receptor gamma (RORg) (AID 2283011)
In short: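 Transient MRTU transfection of HepG2 (TRANS format, exogenous NR-Gal4 chimera). 24 h dosing. Total RNA → oligo(dT) RT → PCR → 6-FAM labelling → HpaI cut → CE. Gain vs DMSO.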

[9] = target: human Thyroid Receptor alpha (THRa1), THRA (gene 7067) (UniProt P10827); assay: ATG_THRa1_TRANS: Attagene TRANS-FACTORIAL HepG2 Assay for human Thyroid Receptor alpha (THRa1) (AID 2283014)
In short: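 Transient HepG2 transfection, NR-Gal4 chimera driving GAL4-UAS reporters; 24 h compound exposure; total RNA, oligo(dT) RT, PCR, fluorescent primer extension, capillary electrophoresis. Upward direction vs DMSO control.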

[10] = read-out: E-selectin (Homo sapiens) (UniProt P16581); assay: BSK_3C_Eselectin: BioMAP Diversity Plus: 3C Assay for Eselectin Biomarker Activity (AID 2283015; active means hit-call score of the fitted dose curve at least 0.9, where 1 is the maximum; inactive means score below 0.9;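 further: cell surface E-selectin protein quantified by ELISA 24 h after dosing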); settings: primary human endothelial cells (HUVEC); actives raise or lower the signal
In short: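 HUVEC, 3C stimulation; compound exposure 24 h; E-selectin by ELISA; gain- or loss-of-signal fitted bidirectionally vs DMSO baseline.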

[11] = read-out: Interleukin-1 alpha (IL1a), IL1A (gene 3552); assay: BSK_BE3C_IL1a: BioMAP Diversity Plus: BE3C Assay for Interleukin-1 alpha (IL1a) Biomarker Activity (AID 2283016; active means hit-call score of the fitted dose curve at least 0.9, where 1 is the maximum; inactive means score below 0.9); settings: primary human bronchial epithelial cells; actives raise or lower the signal
In short: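 Measured in human lung primary bronchial epithelial cells: IL-1a by ELISA at 24 h after dosing, with bidirectional fitting against DMSO.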

[12] = read-out: Monocyte Chemoattractant Protein-1 (MCP1), CCL2 (gene 6347); assay: BSK_3C_MCP1: BioMAP Diversity Plus: 3C Assay for Monocyte Chemoattractant Protein-1 (MCP1) Biomarker Activity (AID 2283017; active means hit-call score of the fitted dose curve at least 0.9, where 1 is the maximum; inactive means score below 0.9); settings: primary human endothelial cells (HUVEC); actives raise or lower the signal
In short: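 HUVEC, 3C system; 24 h chemical exposure; MCP-1 by ELISA; bidirectional curve fit vs DMSO baseline.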

[13] = read-out: Monocyte Chemoattractant Protein-1 (MCP1), CCL2 (gene 6347); assay: BSK_4H_MCP1: BioMAP Diversity Plus: 4H Assay for Monocyte Chemoattractant Protein-1 (MCP1) Biomarker Activity (AID 2283018; active means hit-call score of the fitted dose curve at least 0.9, where 1 is the maximum; inactive means score below 0.9); settings: primary human endothelial cells (HUVEC); actives raise or lower the signal
In short: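 Primary human umbilical vein endothelium is exposed to chemical for 24 h before MCP-1 is assayed by ELISA. Concentration-response fitted bidirectionally relative to DMSO.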

[14] = read-out: Human Leukocyte Antigen - DR isotype (HLADR), HLA-DRA (gene 3122); assay: BSK_3C_HLADR: BioMAP Diversity Plus: 3C Assay for Human Leukocyte Antigen - DR isotype (HLADR) Biomarker Activity (AID 2283019; active means hit-call score of the fitted dose curve at least 0.9, where 1 is the maximum; inactive means score below 0.9;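 further: ELISA of cell-surface HLA-DR on HUVEC 24 h after dosing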); settings: primary human endothelial cells (HUVEC); actives raise or lower the signal
In short: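 HUVEC, 3C stimulation, 24 h post-dose; HLA-DR by ELISA; bidirectional curve fit vs DMSO baseline; gain or loss of signal scored.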

[15] = read-out: Interleukin-8 (IL8), CXCL8 (gene 3576); assay: BSK_3C_IL8: BioMAP Diversity Plus: 3C Assay for Interleukin-8 (IL8) Biomarker Activity (AID 2283020; active means hit-call score of the fitted dose curve at least 0.9, where 1 is the maximum; inactive means score below 0.9); settings: primary human endothelial cells (HUVEC); actives raise or lower the signal
In short: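 Using DMSO-treated wells as the baseline, bidirectional curve fitting was applied to ELISA-measured IL-8 from human umbilical vein endothelial cultures sampled 24 h after compound addition.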

[16] = target: human Retinoic Acid Receptor beta (RARb), RARB (gene 5915) (UniProt P10826); assay: ATG_RARb_TRANS: Attagene TRANS-FACTORIAL HepG2 Assay for human Retinoic Acid Receptor beta (AID 2283004)
In short: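 Readout is reporter mRNA induction: RNA reverse-transcribed, PCR-amplified, FAM-labelled, HpaI-cut and resolved by capillary electrophoresis. Transiently transfected HepG2 cells carrying exogenous NR–Gal4 chimeras were dosed for 24 h; activity fitted upward relative to DMSO.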

[17] = target: human Peroxisome Proliferator-activated Receptor alpha (PPARa), PPARA (gene 5465) (UniProt Q07869); assay: ATG_PPARa_TRANS: Attagene TRANS-FACTORIAL HepG2 Assay for human Peroxisome Proliferator-activated Receptor alpha (PPARa) (AID 2283001)
In short: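 Transfected HepG2 cells treated with test chemical for 24 h. RNA isolated, reverse-transcribed with oligo(dT), PCR-amplified, FAM-labelled and HpaI-digested. Fragments sized by capillary electrophoresis; gain-of-signal fit relative to DMSO.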

[18] = target: human Peroxisome Proliferator-activated Receptor delta (PPARd), PPARD (gene 5467) (UniProt Q03181); assay: ATG_PPARd_TRANS: Attagene TRANS-FACTORIAL HepG2 Assay for human Peroxisome Proliferator-activated Receptor delta (PPARd) (AID 2283002)
In short: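 Transient HepG2 transfection (multiple GAL4-UAS RTUs, chimeric receptor-Gal4); 24 h dosing; total RNA → oligo(dT) RT → PCR → 6-FAM primer extension → HpaI cut → CE. Positive direction vs DMSO.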

[19] = target: human Retinoid X Receptor beta (RXRb), RXRB (gene 6257) (UniProt P28702); assay: ATG_RXRb_TRANS: Attagene TRANS-FACTORIAL HepG2 Assay for human Retinoid X Receptor beta (RXRb) (AID 2283013)
In short: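 After a 24 h incubation with test chemical, transfected HepG2 cells carrying NR-Gal4 fusions and GAL4-UAS reporter transcription units yield RNA whose reporter cDNA is FAM-labelled, HpaI-cut and sized by capillary electrophoresis; increases over DMSO are scored.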

[20] = target: Retinoic acid receptor RXR-alpha (Homo sapiens) (UniProt P19793); assay: ATG_RXRa_TRANS: Attagene TRANS-FACTORIAL HepG2 Assay for human Retinoid X Receptor alpha (RXRa) (AID 2283012)
In short: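 Chimeric NR-GAL4 trans-activation in HepG2, 24 h treatment; reporter transcripts quantified by fluorescence on capillary electrophoresis, analysed for upward change from DMSO.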

Chain of Nuclear receptor subfamily 1 group I member 2 (Homo sapiens) (O75469 whole entry, looked up, the tested form may be a part): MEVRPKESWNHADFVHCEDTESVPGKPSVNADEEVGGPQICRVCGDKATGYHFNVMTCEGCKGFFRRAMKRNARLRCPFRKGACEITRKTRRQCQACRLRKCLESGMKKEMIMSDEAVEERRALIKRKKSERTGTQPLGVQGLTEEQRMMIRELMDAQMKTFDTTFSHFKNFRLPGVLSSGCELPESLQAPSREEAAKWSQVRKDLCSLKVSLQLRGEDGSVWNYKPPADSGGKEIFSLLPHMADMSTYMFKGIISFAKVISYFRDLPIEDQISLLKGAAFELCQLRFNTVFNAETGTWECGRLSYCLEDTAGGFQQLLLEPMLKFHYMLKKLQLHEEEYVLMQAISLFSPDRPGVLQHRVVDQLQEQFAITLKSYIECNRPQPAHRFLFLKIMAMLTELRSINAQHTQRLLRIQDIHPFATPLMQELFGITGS
Chain of human RAR-related Orphan Receptor gamma (RORg), RORC (gene 6097) (P51449 whole entry, looked up, the tested form may be a part): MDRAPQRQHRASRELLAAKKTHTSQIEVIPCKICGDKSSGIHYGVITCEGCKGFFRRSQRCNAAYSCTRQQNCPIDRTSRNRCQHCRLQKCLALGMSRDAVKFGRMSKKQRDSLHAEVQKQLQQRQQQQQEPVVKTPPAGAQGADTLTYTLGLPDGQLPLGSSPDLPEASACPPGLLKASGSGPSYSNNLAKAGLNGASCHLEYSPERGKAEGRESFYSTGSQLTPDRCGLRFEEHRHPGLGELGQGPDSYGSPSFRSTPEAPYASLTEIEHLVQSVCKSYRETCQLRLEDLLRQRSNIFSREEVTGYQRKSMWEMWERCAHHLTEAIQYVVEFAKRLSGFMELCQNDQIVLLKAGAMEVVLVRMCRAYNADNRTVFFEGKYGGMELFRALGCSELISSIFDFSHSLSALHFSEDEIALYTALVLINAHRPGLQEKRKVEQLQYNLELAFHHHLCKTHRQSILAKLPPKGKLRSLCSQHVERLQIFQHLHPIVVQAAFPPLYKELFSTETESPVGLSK
Chain of human Peroxisome Proliferator-activated Receptor delta (PPARd), PPARD (gene 5467) (Q03181 whole entry, looked up, the tested form may be a part): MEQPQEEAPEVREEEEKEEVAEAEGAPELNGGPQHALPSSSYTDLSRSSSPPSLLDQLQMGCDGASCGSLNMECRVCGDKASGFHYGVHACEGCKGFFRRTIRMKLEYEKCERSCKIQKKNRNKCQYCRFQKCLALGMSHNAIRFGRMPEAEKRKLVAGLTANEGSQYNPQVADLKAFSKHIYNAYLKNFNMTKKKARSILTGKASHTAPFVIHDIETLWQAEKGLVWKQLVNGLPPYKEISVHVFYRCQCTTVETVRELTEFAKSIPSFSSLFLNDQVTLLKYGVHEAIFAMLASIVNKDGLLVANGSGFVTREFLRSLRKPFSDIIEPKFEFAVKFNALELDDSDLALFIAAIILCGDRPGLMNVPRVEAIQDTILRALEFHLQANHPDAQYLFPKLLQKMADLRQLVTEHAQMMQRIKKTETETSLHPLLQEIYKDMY
Chain of human Retinoic Acid Receptor gamma (RARg), RARG (gene 5916) (P13631 whole entry, looked up, the tested form may be a part): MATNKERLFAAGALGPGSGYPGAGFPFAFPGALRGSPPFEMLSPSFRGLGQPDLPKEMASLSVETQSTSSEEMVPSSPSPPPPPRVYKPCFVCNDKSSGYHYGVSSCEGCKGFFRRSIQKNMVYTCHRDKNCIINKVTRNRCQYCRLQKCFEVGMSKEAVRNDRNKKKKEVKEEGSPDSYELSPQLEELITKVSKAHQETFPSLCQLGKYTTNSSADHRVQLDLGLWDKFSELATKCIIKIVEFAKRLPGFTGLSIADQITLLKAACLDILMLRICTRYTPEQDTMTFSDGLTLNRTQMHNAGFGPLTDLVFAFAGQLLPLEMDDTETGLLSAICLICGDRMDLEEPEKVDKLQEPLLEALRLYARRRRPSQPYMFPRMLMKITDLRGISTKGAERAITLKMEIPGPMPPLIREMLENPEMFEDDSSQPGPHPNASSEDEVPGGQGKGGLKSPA
Chain of Retinoic acid receptor RXR-alpha (Homo sapiens) (P19793 whole entry, looked up, the tested form may be a part): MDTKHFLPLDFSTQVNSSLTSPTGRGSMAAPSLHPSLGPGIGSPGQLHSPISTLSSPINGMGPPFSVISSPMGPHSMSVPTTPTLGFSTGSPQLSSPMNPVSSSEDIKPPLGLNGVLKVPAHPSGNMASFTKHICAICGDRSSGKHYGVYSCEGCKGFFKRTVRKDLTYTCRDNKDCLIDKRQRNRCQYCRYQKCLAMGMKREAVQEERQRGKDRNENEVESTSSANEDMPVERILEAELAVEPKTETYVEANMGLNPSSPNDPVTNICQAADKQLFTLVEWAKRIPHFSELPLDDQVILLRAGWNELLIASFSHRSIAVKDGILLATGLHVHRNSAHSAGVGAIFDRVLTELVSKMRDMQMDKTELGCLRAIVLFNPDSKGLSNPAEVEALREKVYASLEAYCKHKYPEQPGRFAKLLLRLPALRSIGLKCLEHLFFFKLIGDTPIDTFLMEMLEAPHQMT
Chain of human Peroxisome Proliferator-activated Receptor alpha (PPARa), PPARA (gene 5465) (Q07869 whole entry, looked up, the tested form may be a part): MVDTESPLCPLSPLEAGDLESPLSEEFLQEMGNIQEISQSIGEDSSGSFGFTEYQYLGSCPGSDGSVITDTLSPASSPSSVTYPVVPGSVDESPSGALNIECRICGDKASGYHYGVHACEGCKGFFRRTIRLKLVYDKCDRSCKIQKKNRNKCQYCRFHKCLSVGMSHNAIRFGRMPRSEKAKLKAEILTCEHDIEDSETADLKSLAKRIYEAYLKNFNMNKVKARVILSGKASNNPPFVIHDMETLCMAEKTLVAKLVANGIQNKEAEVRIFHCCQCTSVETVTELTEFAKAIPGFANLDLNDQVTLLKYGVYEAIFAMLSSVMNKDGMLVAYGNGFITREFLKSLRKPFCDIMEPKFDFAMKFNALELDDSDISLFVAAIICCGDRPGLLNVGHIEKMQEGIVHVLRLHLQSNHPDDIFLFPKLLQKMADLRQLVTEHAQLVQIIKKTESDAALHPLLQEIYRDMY
Chain of Peroxisome proliferator-activated receptor gamma (Homo sapiens) (P37231 whole entry, looked up, the tested form may be a part): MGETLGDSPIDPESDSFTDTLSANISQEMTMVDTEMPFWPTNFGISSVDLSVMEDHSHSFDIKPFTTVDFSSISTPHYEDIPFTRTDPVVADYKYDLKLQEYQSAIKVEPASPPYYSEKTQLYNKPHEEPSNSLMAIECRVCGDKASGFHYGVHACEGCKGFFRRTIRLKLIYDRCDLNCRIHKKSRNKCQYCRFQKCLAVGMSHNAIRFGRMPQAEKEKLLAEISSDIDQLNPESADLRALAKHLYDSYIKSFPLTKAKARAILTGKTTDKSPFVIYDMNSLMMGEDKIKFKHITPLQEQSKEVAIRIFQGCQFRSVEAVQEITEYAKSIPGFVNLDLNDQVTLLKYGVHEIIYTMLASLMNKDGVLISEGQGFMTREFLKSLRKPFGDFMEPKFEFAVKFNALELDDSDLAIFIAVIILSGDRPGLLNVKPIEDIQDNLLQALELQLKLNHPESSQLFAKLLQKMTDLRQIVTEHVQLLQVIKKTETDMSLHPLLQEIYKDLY
Chain of E-selectin (Homo sapiens) (P16581 whole entry, looked up): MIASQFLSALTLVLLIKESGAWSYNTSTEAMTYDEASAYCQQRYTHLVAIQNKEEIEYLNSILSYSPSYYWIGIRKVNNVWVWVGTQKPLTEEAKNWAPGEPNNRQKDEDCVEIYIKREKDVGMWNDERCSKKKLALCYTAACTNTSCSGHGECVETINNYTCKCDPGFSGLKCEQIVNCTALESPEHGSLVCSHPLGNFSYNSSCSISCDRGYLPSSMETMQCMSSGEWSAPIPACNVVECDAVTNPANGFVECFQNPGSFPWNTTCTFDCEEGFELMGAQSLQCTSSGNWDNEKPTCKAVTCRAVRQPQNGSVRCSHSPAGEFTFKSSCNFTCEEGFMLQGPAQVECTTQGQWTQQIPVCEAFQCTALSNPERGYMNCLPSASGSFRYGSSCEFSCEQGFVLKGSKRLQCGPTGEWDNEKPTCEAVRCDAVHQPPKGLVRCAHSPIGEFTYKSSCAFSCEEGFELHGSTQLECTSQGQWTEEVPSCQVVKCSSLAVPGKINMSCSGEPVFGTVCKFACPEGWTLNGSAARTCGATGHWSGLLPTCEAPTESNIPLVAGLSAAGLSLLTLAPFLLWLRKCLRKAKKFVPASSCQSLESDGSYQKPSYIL
Chain of human RAR-related Orphan Receptor beta (RORb), RORB (gene 6096) (Q92753 whole entry, looked up, the tested form may be a part): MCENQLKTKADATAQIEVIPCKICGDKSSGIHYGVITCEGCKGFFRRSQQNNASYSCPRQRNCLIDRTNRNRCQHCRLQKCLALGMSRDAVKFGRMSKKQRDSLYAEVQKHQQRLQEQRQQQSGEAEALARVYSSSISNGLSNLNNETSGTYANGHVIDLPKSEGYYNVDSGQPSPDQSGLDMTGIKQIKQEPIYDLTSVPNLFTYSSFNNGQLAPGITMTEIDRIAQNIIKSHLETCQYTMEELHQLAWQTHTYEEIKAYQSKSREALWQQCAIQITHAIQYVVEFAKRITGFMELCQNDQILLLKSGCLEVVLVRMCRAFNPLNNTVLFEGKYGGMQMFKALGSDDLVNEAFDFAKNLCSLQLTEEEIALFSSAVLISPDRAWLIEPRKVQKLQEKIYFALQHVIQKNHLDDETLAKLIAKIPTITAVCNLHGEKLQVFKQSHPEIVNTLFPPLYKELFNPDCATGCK
Chain of human Retinoid X Receptor beta (RXRb), RXRB (gene 6257) (P28702 whole entry, looked up, the tested form may be a part): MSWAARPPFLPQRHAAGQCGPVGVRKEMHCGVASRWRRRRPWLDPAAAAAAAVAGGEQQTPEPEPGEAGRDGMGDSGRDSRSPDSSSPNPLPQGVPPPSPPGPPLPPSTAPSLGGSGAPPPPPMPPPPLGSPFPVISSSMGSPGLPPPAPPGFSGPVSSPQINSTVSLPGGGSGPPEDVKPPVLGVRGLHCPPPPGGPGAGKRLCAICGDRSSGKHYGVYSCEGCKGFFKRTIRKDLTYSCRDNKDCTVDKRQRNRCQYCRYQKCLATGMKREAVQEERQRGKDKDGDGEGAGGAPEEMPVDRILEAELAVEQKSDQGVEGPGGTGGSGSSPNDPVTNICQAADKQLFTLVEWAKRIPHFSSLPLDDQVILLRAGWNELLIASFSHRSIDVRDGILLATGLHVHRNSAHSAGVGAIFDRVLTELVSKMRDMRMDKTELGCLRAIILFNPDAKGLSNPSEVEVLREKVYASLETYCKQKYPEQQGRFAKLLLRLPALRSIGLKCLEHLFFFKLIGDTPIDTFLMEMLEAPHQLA

## CCCCCCCOC(=O)c1ccccc1C(=O)OCCCCCCC
[1]
  outcome: inactive
[2]
  outcome: inactive
[3]
  outcome: inactive
[4]
  AC50: 10.8 µM (active)
[5]
  AC50: 6.29 µM (active)
[6]
  outcome: inactive
[7]
  outcome: inactive
[8]
  outcome: inactive
[9]
  outcome: inactive
[10]
  outcome: inactive
[11]
  outcome: inactive
[12]
  outcome: inactive
[13]
  outcome: inactive
[14]
  outcome: inactive
[15]
  outcome: inactive

## FC1CC(F)(F)C(F)(F)C1(F)F (stereo unspecified)
[1]
  outcome: inactive
[2]
  outcome: inactive
[16]
  outcome: inactive
[3]
  outcome: inactive
[4]
  outcome: inactive
[8]
  outcome: inactive
[9]
  outcome: inactive
[10]
  outcome: inactive
[11]
  outcome: inactive
[12]
  outcome: inactive
[13]
  outcome: inactive
[14]
  outcome: inactive
[15]
  outcome: inactive

## CS(C)(=O)=O
[1]
  outcome: inactive
[2]
  outcome: inactive
[3]
  outcome: inactive
[5]
  outcome: inactive
[10]
  outcome: inactive
[11]
  outcome: inactive
[12]
  outcome: inactive
[13]
  outcome: inactive
[14]
  outcome: inactive
[15]
  outcome: inactive

## Cc1ccc(S(=O)(=O)NCl)cc1
[17]
  outcome: inactive
[18]
  outcome: inactive
[4]
  outcome: inactive
[5]
  outcome: inactive
[7]
  outcome: inactive
[8]
  outcome: inactive
[9]
  outcome: inactive

## CC(C)=CCCC(C)CCOC(=O)C(C)C (stereo unspecified)
[17]
  outcome: inactive
[18]
  outcome: inactive
[4]
  outcome: inactive
[5]
  outcome: inactive
[8]
  outcome: inactive
[19]
  outcome: inactive
[9]
  outcome: inactive

## Cc1cccc(N(C)C)c1
[4]
  outcome: inactive
[5]
  outcome: inactive
[6]
  outcome: inactive
[7]
  outcome: inactive
[8]
  outcome: inactive
[9]
  outcome: inactive

## CCCCOc1ccc(N)cc1
[4]
  outcome: inactive
[5]
  outcome: inactive

## CC(C)OC(=O)c1ccccc1C(=O)OC(C)C
[16]
  outcome: inactive
[4]
  AC50: 100 µM (active)
[5]
  AC50: 5.74 µM (active)
[6]
  outcome: inactive
[7]
  outcome: inactive
[20]
  outcome: inactive

## CNC(=S)NC
[18]
  outcome: inactive
[16]
  outcome: inactive
[4]
  outcome: inactive
[5]
  outcome: inactive
[7]
  outcome: inactive
[9]
  outcome: inactive

## CC/C=C\CCOC(C)=O
[17]
  outcome: inactive
[5]
  outcome: inactive
[8]
  outcome: inactive

## CCCCCC=O
[4]
  outcome: inactive
[7]
  outcome: inactive
[9]
  outcome: inactive

## CC(C)(C)c1ccc(OC2CCCCC2O)cc1 (stereo unspecified)
[16]
  outcome: inactive
[4]
  AC50: 28.4 µM (active)
[5]
  AC50: 2.96 µM (active)
[7]
  outcome: inactive
[8]
  outcome: inactive
[19]
  outcome: inactive
[9]
  outcome: inactive

## CCCCCCOC(=O)c1ccccc1
[6]
  outcome: inactive
[20]
  outcome: inactive
[9]
  outcome: inactive

## C1COCCN1
[16]
  outcome: inactive
[5]
  outcome: inactive
[7]
  outcome: inactive
[8]
  outcome: inactive
[19]
  outcome: inactive
[9]
  outcome: inactive

## FC(F)(F)C(F)(F)C(F)(F)C(F)(F)C(F)(F)C(F)(F)C(F)(F)C(F)(F)CCS
[1]
  outcome: inactive
[2]
  outcome: inactive
[3]
  outcome: inactive
[9]
  outcome: inactive
[10]
  outcome: inactive
[11]
  outcome: inactive
[12]
  outcome: inactive
[13]
  outcome: inactive
[14]
  outcome: inactive
[15]
  outcome: inactive

## Nc1ccc(Oc2cccc(Oc3ccc(N)cc3)c2)cc1
[4]
  AC50: 5.29 µM (active)
[5]
  AC50: 22.1 µM (active)
[8]
  outcome: inactive

## CCN(Cc1cccc(S(=O)(=O)O)c1)c1ccc(C(=C2C=CC(=[N+](CC)Cc3cccc(S(=O)(=O)O)c3)C=C2)c2ccc(O)cc2S(=O)(=O)[O-])cc1
[17]
  outcome: inactive
[18]
  outcome: inactive
[4]
  outcome: inactive
[5]
  outcome: inactive
[7]
  outcome: inactive
[8]
  outcome: inactive

## CC/C=C\CCOC(=O)c1ccccc1
[17]
  outcome: inactive
[16]
  outcome: inactive
[4]
  outcome: inactive
[5]
  outcome: inactive
[6]
  outcome: inactive
[7]
  outcome: inactive
[20]
  outcome: inactive
[19]
  outcome: inactive
